Source: PubChem BioAssay AID504534 (National Center for Advancing Translational Sciences (NCATS), 2011)
Results filed as inconclusive are left out. A call without a number means that no potency is given here. Calls of active or inactive are those of the source. The call rests on the fitted dose curve; in most records, active means well fitted curve in the direction sought with a large enough effect; inconclusive means small, poorly fitted or top-dose-only effect, or another doubt; inactive means no such curve, though single readings can be large or run the other way.

Assay: Secondary Assay for Inhibitors of Human Cdc-like kinase 4 (Clk4): HEK-293 Cell Viability Assay;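 further: cytotoxic hits lower the ATP light signal so activity reflects loss of viability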
Settings: HEK-293 viability, ATP luminescence (CellTiter-Glo), 24/48 h; series mostly up to 46.1 µM
Method: NIH Molecular Libraries Probe Production Centers Network [MLPCN] NIH Chemical Genomics Center [NCGC] MLPCN Grant: 1R03MH084827-01 Assay Submitter (PI): Tom Misteli NCGC Assay Overview: Cytotoxicity of the active compounds in the Clk4 screens was assessed using the CellTiter-Glo Luminescent Cell Viability Assay kit (Promega, USA) in the HEK-293 (ATCC) cell line. CellTiter-Glo measures the intracellular ATP present in metabolically active cells using Ultra-Glo as the luciferase to detect ATP levels. In brief, the luciferase in the buffer catalyzes the oxidation of luciferin to oxyluciferin and light which is dependent on ATP. […] Wells treated with various concentrations of cycloheximide (Sigma) and DMSO, and wells with media alone were used as positive and negative controls, respectively. […] [1] http://www.promega.com/tbs/tb288/tb288.pdf
NCGC Assay Protocol Summary: HEK-293 cells were grown in a flask up to 80% confluence. Cells were trypsinized, washed, and resuspended in MEM Eagle + 10% FBS + 1% pen-strep media at a concentration of 120 cells/uL. Five uL/well of cell solution was dispensed into a 1536-well assay plates (Greiner, solid white medium-binding plates) with Aurora Discovery BioRAPTR Flying Reagent Dispenser (FRD; Beckton-Dickenson). Cells were pre-incubated at 37 degree Celsius, 5% CO2 for four hours. Compound and control solutions (23nL) were then transferred to the assay plate using the Kalypsys 1536-pin tool. Assay plates were re- incubated at 37 degree Celsius, 5% CO2. After 24 or 48 hours, five uL of CellTiter Glo detection reagent was added. Luminescence signal was read with Perkin Elmer ViewLux plate reader after 30 min room temperature incubation.
Potency means the concentration at half of the fitted maximal effect.

| Compound | Potency |
| --- | --- |
| Cc1csc(CNc2ncnc3ccc(-c4ccco4)cc23)c1 | inactive |
| Cc1csc(CNc2ncnc3ccc(-c4ccc5c(ccn5C)c4)cc23)c1 | inactive |
| CN1CCN(c2ncc3nc(-c4cn(C)c5ccccc45)c(=O)n(Cc4cccs4)c3n2)CC1 | 8.88 µM (active) |
| CN(CCc1ccco1)c1ncnc2ccc(-c3ccc4c(c3)OCO4)cc12 | inactive |
| CCOC(=O)c1ccc(-c2ccc3ncnc(NCCc4cnc[nH]4)c3c2)o1 | inactive |
| c1cncc(-c2ccc3ncnc(NCc4ccc5c(c4)OCO5)c3c2)c1 | inactive |
| O=C(O)c1ccc(-c2ccc3ncnc(N4CCOCC4)c3c2)o1 | inactive |
| Fc1cccc(CNc2ncnc3ccc(-c4cccnc4)cc23)c1 | inactive |
| CN(CC1CCCCO1)c1ncnc2ccc(-c3ccc4c(c3)OCO4)cc12 (stereo not given) | inactive |
| Cc1csc(CNc2ncnc3cc(-c4ccc5c(c4)OCO5)ccc23)n1 | inactive |
| Cc1ccc(CNc2ncnc3ccc(-c4ccc([C@@H](C)O)o4)cc23)o1 | inactive |
| CCOC(=O)c1ccoc1-c1ccc2ncnc(NCc3ccc(C)o3)c2c1 | inactive |
| Fc1cccc(CNc2ncnc3ccc(-c4ccc5c(c4)OCO5)cc23)c1 | inactive |
| c1c[nH]c(CNc2ncnc3ccc(-c4ccoc4)cc23)n1 | inactive |
| Clc1ccccc1-c1ccc2ncnc(NCc3cccs3)c2c1 | inactive |
| CC(C)(C)CNc1ncnc2ccc(-c3ccc4c(c3)OCO4)cc12 | inactive |
| Cc1ccsc1CN(C)c1ncnc2ccc(-c3ccc(COC(=O)N(C)C)o3)cc12 | inactive |
| c1cncc(CNc2ncnc3ccc(-c4ccco4)cc23)c1 | inactive |
| Fc1cccc(CNc2ncnc3ccc(-c4ccccc4Cl)cc23)c1 | inactive |
| NCCNc1ncnc2ccc(-c3ccc4c(c3)OCO4)cc12 | inactive |

| Compound | Potency |
| --- | --- |
| Clc1cccc(-c2ccc3ncnc(NCc4ccc5c(c4)OCO5)c3c2)c1 | inactive |
| Fc1cccc(CNc2ncnc3ccc(-c4ccoc4)cc23)c1 | inactive |
| Cc1csc(CNc2ncnc3ccc(-c4cccnc4)cc23)c1 | inactive |
| CCCN(Cc1cccs1)c1ncnc2ccc(-c3ccc4c(c3)OCO4)cc12 | inactive |
| Clc1ccccc1-c1ccc2ncnc(NCc3ccc4c(c3)OCO4)c2c1 | inactive |
| c1cncc(CNc2ncnc3ccc(-c4cccnc4)cc23)c1 | inactive |
| c1csc(CCNc2ncnc3ccc(-c4ccc5c(c4)OCO5)cc23)c1 | inactive |
| C[C@@H](O)c1ccc(-c2ccc3ncnc(NCc4cccs4)c3c2)o1 | inactive |
| Cc1cccc(CNc2ncnc3ccc(-c4ccc5c(c4)OCO5)cc23)c1 | inactive |
| c1coc(CNc2ncnc3ccc(-c4ccc5c(c4)OCO5)cc23)c1 | inactive |
| CC(Nc1ncnc2ccc(-c3ccc4c(c3)OCO4)cc12)c1ccco1 (stereo not given) | inactive |
| COc1cccc(-c2ccc3ncnc(NCc4cccc(C)c4)c3c2)c1 | inactive |
| CC(=O)c1ccc(-c2ccc3ncnc(NCc4ccc(C)o4)c3c2)o1 | inactive |
| Cc1ccsc1CN(C)c1ncnc2ccc(-c3ccc([C@@H](C)O)o3)cc12 | inactive |
| Cc1cc(CNc2ncnc3ccc(-c4ccc5c(c4)OCO5)cc23)c(C)o1 | inactive |
| Cc1cccc(CNc2ncnc3ccc(-c4ccc5c(c4)OCCO5)cc23)c1 | inactive |
| COc1cccc(Nc2ncc3nc(-c4cn(C)c5ccccc45)c(=O)n(CCC#N)c3n2)c1 | 7.91 µM (active) |
| Cc1cccc(CNc2ncnc3ccc(-c4cccnc4)cc23)c1 | inactive |
| Cc1nc(CNc2ncnc3ccc(-c4ccoc4C)cc23)cs1 | inactive |
| CN(Cc1ncc[nH]1)c1ncnc2ccc(-c3ccc4c(c3)OCO4)cc12 | inactive |
